Bioassay records deposited in PubChem by Buhrlage Lab, Dana-Farber Cancer Institute and Novartis Institutes for BioMedical Research (Cambridge, Mass).
An excerpt weighted towards active compounds, which were near 11% of everything screened.
USP28 block: blocks human USP28 ubiquitin-rhodamine cleavage; purified USP28, Ub-rhodamine cleavage fluorescence, 30 min; 47,000 compounds, 3% hits; Q96RU2; inhibition, % at 25 µM
USP30 block: blocks human USP30 ubiquitin-rhodamine cleavage; Q70CQ3; purified USP30, Ub-rhodamine cleavage fluorescence; inhibition, % at 25 µM; 47,000 compounds, 5.3% hits; AID 1645860
Target sequence (Q70CQ3 whole entry, looked up): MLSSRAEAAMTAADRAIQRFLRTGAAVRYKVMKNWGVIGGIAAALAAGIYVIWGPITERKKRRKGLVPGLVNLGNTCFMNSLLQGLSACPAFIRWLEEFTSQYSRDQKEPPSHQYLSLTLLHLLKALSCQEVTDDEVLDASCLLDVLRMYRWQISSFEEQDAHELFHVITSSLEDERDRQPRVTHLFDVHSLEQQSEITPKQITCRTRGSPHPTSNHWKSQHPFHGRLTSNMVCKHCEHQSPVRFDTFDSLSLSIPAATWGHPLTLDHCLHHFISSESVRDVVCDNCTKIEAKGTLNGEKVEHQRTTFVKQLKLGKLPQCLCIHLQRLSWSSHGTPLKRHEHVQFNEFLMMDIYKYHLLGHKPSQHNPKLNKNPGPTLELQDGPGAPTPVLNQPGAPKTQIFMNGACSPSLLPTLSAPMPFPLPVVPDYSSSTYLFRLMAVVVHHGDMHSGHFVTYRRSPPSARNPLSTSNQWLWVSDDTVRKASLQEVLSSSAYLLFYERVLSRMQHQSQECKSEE
USP17 inh: blocks human USP17 ubiquitin-rhodamine cleavage | 47,000 compounds, 6.5% hits | AID 1645855 | purified USP17, Ub-rhodamine cleavage fluorescence, 3 h | inhibition, % at 50 µM | A8MUK1
* = called active by the depositor. Cut-off read from the data, not from the text of the source: active = inhibition above about 30%; inactive = the rest.

Results for COc1ccccc1-n1ccnc(NC(=O)Nc2cccc(F)c2)c1=O ?
USP28 block: -7; USP30 block: 2; USP17 inh: 46*

Results for Cc1c(CC(=O)N2CCC[C@H]2C(=O)O)c(=O)oc2cc(O)c(Cl)cc12 ?
USP28 block: -5; USP30 block: -16; USP17 inh: 7

How did COc1ccc(NC(=O)c2cn(Cc3ccccc3)nc2-c2cccnc2)c(OC)c1 do in these assays?
USP28 block: 17; USP30 block: 18; USP17 inh: 25

Results for COc1ccc(-c2nnn(CC(=O)Nc3ccccc3)n2)cc1 ?
USP28 block: 39*; USP30 block: 46*; USP17 inh: 49*

How did COc1cccc(-n2ccn3cc(-c4ccccc4)nc3c2=O)c1 do in these assays?
USP28 block: -19; USP30 block: -59; USP17 inh: 33*

Results for Cc1ncnc2nc[nH]c12 ?
USP28 block: 5; USP30 block: 9; USP17 inh: 2

What do the screens show for `O=C(COc1ccc(Cl)cc1)Nc1ccc2c(c1)CCC(=O)N2Cc1ccccc1`?
USP28 block: 3; USP30 block: 11; USP17 inh: 3

Results for COc1cccc(CN2CCCN(CC(=O)Nc3ccccc3)S2(=O)=O)c1 ?
USP28 block: 25; USP30 block: 20; USP17 inh: 4

Results for COc1cc(NC(=O)Nc2ccc3nc4n(c(=O)c3c2)CCCC4)cc(OC)c1 ?
USP28 block: 6; USP30 block: -23; USP17 inh: -9

Results for O=C(COC(=O)c1ccc2ccccc2n1)Nc1ccc(F)cc1 ?
USP28 block: -121; USP30 block: -427; USP17 inh: -173

How did O=C(Nc1nnc(-c2ccc(F)cc2)s1)c1c(F)cccc1F do in these assays?
USP28 block: 11; USP30 block: 26; USP17 inh: 41*

What do the screens show for `Cc1cc(C)c(O)c(-c2cc(C(=O)Nc3ccccc3Cl)[nH]n2)c1`?
USP28 block: 19; USP30 block: 46*; USP17 inh: 68*

What do the screens show for `O=C(NCc1ccccc1Cl)C1CCCN(S(=O)(=O)N2CCOCC2)C1` (centres undefined)?
USP28 block: 7; USP30 block: 21; USP17 inh: 19

What do the screens show for `CC(C)C(=O)N[C@H]1C[C@H]2CN(C)Cc3ccccc3CN2C1`?
USP28 block: -17; USP30 block: -50; USP17 inh: -24

How did COc1cccc(CNC(=O)c2nc3c(s2)CCNCC3)c1 do in these assays?
USP28 block: 7; USP30 block: -9; USP17 inh: 34*

Results for O=C(c1ccnnc1)N1CCOCC2(CCC(Cn3cccn3)O2)C1 (centres undefined) ?
USP28 block: -12; USP30 block: -29; USP17 inh: -18

Results for c1ccc(CSc2ccc3nnc(-c4ccncc4)n3n2)nc1 ?
USP28 block: 8; USP30 block: -3; USP17 inh: -23

Results for CN(C(=O)CSc1nnc(-c2cc3ccccc3n2C)o1)c1ccccc1 ?
USP28 block: 10; USP30 block: 52*; USP17 inh: 8

Results for Cc1ccn2c(=O)cc(COc3cccc(NC(=O)Nc4ccc(F)cc4)c3)nc2c1 ?
USP28 block: 1; USP30 block: -36; USP17 inh: 38*

Results for Cc1cccc(-c2nnc(SCC(=O)c3c[nH]c4ccccc34)n2-c2ccccc2)c1 ?
USP28 block: -25; USP30 block: -138; USP17 inh: 0

What do the screens show for `CCCCC/C=C/C(O)C(O)/C=C/c1ccc(Cl)c(O)c1CO` (centres undefined)?
USP28 block: 6; USP30 block: -64; USP17 inh: 31*

Results for Cc1ccccc1CNc1nc(NC2CCCC2)nc2c1cnn2C ?
USP28 block: -2; USP30 block: -20; USP17 inh: -17

What do the screens show for `C[C@@H](NS(=O)(=O)c1ccc(F)c(Cl)c1)C(=O)NCc1cscn1`?
USP28 block: -3; USP30 block: 0; USP17 inh: -1

Results for COc1ccc(N(Cc2nc3nc(C)cc(=O)n3[nH]2)S(=O)(=O)c2ccc(C)cc2)cc1 ?
USP28 block: -6; USP30 block: -1; USP17 inh: 1

What do the screens show for `CC(=O)Nc1ccc(OCC(=O)N2CCN(c3cccc(Cl)c3)CC2)nc1`?
USP28 block: -16; USP30 block: -49; USP17 inh: -26

How did Cc1cccc(C)c1NC(=O)CN1C(=O)CC(c2ccccc2)=Nc2ccccc21 do in these assays?
USP28 block: -13; USP30 block: 9; USP17 inh: 4

Results for Cn1c(=O)c2c(-c3cccc(F)c3)c(Nc3ccccc3)oc2n(C)c1=O ?
USP28 block: 39*; USP30 block: 15; USP17 inh: -5

Results for O=c1[nH]c(-c2cccnc2)nc2c1CN(Cc1ccccn1)CC2 ?
USP28 block: -21; USP30 block: -51; USP17 inh: -23
